# Assay results as given in paper PMC7862700, “An all-to-all approach to the identification of sequence-specific readers for epigenetic DNA modifications on cytosine”.
# Columns and labels:
# Assay in all cases: DAPPL (digital affinity profiling via proximity ligation, sequencing); 10 mM Tris-HCl pH 7.5, 50 mM NaCl, 1 mM DTT, 4% glycerol, room temperature, 30 min; GST-TFs on glutathione beads, 16-mer random dsDNA library, 0.1% formaldehyde crosslink after washing; high values mean tight binding
# FLI1 = biological target: T1, FLI1 (Homo sapiens, UniProt Q01543 1-452); conditions: protein: recombinant; tags: N-terminal GST; dsDNA, one strand shown
# T1 sequence: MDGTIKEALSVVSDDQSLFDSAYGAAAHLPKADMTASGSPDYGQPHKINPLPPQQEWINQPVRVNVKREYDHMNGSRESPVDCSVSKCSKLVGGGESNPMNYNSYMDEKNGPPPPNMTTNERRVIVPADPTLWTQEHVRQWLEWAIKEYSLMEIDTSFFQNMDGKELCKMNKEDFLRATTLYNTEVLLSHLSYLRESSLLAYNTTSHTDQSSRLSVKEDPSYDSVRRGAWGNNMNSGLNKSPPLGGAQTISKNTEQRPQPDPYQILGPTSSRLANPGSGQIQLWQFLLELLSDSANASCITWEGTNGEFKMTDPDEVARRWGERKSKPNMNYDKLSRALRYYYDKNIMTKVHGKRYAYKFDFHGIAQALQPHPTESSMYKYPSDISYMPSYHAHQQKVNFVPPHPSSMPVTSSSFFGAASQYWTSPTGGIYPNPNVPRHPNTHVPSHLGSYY
# Procedure, shortened: (§1)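 Binding signal is each hexamer's read frequency for a factor divided by its frequency in the tag-only sample. The factors were GST-fused human transcription factors from yeast, captured on glutathione beads, DNA-barcoded and pooled with that sample. Pools were incubated with 200 nmole of a random double-stranded 16-mer DNA library in Tris/NaCl/DTT/glycerol buffer at room temperature for 30 min, then washed, crosslinked with 0.1% formaldehyde, proximity-ligated with BsaI/T4 ligase (1 h, 37 °C), PCR-amplified and sequenced on an Illumina NextSeq500.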
# ELK1 = biological target: T2, ELK1 (Homo sapiens, UniProt P19419 1-428); conditions: protein: recombinant; tags: N-terminal GST; dsDNA, one strand shown
# T2 sequence: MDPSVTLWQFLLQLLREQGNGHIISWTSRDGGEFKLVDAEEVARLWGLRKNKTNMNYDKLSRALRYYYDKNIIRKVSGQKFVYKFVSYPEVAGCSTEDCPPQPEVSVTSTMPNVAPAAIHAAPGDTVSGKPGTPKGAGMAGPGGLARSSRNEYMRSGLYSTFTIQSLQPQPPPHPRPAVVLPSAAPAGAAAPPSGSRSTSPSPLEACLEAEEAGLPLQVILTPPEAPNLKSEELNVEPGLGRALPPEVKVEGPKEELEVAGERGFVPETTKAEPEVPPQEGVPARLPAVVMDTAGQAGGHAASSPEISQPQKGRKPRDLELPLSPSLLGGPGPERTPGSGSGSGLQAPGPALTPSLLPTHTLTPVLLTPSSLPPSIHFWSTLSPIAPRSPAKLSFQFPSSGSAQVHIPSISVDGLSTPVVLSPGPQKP
# Procedure, shortened: as §1
# GABPA = biological target: T3, GABPA (Homo sapiens, UniProt Q06546 1-454); conditions: protein: recombinant; tags: N-terminal GST; dsDNA, one strand shown
# T3 sequence: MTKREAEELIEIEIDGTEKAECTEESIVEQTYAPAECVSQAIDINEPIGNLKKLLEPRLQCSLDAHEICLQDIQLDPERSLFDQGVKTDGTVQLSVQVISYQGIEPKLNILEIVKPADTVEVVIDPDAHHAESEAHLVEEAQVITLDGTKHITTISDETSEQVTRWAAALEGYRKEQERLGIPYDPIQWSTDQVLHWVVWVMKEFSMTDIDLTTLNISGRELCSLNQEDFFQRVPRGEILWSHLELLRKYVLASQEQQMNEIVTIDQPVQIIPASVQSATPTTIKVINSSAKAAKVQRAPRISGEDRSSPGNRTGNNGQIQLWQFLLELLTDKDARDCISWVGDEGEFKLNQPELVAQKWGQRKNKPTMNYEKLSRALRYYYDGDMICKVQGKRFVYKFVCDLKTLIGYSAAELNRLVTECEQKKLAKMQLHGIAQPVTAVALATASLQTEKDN
# Procedure, shortened: as §1
# ERG = biological target: T4, ERG (Homo sapiens, UniProt P11308 1-479); conditions: protein: recombinant; tags: N-terminal GST; dsDNA, one strand shown
# T4 sequence: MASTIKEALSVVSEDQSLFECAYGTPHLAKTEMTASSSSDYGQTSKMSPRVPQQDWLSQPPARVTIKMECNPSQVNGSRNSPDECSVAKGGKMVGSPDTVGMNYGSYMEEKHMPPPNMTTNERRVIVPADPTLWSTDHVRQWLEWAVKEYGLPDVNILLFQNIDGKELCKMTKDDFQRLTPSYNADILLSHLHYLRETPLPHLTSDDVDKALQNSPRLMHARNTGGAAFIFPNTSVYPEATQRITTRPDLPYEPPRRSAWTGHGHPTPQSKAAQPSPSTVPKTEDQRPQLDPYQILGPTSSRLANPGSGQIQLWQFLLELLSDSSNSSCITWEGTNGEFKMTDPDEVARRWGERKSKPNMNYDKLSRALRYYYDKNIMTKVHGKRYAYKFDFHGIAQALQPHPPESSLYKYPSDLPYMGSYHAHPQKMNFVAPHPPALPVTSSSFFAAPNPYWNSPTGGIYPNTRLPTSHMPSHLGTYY
# Procedure, shortened: as §1
# ELF1 = ELF1 (Homo sapiens, UniProt P32519 1-619); conditions: protein: recombinant; tags: N-terminal GST; dsDNA, one strand shown
# Sequence of ELF1 (P32519 whole entry): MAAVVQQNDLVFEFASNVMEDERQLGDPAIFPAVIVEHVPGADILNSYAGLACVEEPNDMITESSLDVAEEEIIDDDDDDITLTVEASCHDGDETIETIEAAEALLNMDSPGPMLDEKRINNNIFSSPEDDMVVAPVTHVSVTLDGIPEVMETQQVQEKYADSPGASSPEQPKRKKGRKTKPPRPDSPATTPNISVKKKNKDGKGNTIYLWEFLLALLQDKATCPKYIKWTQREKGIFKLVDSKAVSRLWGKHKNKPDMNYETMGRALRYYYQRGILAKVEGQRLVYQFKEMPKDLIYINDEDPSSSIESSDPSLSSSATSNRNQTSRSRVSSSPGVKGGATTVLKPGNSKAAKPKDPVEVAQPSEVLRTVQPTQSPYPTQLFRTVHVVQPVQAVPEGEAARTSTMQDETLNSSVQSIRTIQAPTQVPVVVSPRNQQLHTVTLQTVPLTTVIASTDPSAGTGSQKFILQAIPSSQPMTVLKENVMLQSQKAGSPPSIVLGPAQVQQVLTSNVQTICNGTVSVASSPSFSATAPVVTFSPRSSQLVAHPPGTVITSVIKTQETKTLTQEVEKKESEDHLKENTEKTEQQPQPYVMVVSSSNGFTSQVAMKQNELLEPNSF
# Procedure, shortened: as §1
# EHF = biological target: T5, EHF (Homo sapiens, UniProt Q9NZC4 1-300); conditions: protein: recombinant; tags: N-terminal GST; dsDNA, one strand shown
# T5 sequence: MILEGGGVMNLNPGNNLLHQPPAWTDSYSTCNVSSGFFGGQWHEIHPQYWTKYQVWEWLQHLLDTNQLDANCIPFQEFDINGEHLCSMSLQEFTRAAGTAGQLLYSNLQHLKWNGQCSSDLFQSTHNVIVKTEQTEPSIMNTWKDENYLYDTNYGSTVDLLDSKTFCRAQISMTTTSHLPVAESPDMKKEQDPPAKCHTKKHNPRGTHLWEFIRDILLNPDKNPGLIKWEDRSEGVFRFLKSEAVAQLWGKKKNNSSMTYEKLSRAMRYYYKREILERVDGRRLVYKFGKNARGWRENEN
# Procedure, shortened: as §1
# SPI1 = SPI1 (Homo sapiens, UniProt P17947 1-270); conditions: protein: recombinant; tags: N-terminal GST; dsDNA, one strand shown
# Procedure, shortened: as §1
# SPIB = SPIB (Homo sapiens, UniProt Q01892 1-262); conditions: protein: recombinant; tags: N-terminal GST; dsDNA, one strand shown
# Sequence of SPIB (Q01892 whole entry): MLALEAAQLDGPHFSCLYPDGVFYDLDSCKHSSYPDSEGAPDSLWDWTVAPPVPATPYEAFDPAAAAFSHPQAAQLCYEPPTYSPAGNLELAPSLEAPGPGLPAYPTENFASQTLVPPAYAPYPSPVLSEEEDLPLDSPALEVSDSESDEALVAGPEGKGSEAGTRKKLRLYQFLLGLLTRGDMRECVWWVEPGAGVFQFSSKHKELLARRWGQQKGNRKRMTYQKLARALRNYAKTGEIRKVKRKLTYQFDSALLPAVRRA
# Procedure, shortened: as §1
# ELK3 = biological target: T6, ELK3 (Homo sapiens, UniProt P41970 1-407); conditions: protein: recombinant; tags: N-terminal GST; dsDNA, one strand shown
# T6 sequence: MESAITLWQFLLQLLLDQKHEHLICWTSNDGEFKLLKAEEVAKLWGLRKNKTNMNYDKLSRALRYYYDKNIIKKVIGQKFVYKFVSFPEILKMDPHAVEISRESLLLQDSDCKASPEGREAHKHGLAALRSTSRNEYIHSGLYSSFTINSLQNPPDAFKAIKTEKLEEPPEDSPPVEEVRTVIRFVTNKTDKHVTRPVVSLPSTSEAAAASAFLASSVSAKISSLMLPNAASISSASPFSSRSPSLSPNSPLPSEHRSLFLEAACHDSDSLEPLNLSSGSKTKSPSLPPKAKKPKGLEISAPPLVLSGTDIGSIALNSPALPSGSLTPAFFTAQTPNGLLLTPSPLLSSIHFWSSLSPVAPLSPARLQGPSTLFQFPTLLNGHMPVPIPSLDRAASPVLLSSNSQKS
# Procedure, shortened: as §1
# FEV = biological target: T7, FEV (Homo sapiens, UniProt Q99581 1-238); conditions: protein: recombinant; tags: N-terminal GST; dsDNA, one strand shown
# T7 sequence: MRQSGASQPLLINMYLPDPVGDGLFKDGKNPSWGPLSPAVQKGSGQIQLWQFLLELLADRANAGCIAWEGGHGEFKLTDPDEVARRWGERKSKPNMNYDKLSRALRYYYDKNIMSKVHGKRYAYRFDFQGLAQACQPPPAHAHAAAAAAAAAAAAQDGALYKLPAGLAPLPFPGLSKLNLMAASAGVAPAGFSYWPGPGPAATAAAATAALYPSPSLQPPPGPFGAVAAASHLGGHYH
# Procedure, shortened: as §1
# ETV5 = ETV5 (Homo sapiens, UniProt P41161 1-510); conditions: protein: recombinant; tags: N-terminal GST; dsDNA, one strand shown
# Sequence of ETV5 (P41161 whole entry): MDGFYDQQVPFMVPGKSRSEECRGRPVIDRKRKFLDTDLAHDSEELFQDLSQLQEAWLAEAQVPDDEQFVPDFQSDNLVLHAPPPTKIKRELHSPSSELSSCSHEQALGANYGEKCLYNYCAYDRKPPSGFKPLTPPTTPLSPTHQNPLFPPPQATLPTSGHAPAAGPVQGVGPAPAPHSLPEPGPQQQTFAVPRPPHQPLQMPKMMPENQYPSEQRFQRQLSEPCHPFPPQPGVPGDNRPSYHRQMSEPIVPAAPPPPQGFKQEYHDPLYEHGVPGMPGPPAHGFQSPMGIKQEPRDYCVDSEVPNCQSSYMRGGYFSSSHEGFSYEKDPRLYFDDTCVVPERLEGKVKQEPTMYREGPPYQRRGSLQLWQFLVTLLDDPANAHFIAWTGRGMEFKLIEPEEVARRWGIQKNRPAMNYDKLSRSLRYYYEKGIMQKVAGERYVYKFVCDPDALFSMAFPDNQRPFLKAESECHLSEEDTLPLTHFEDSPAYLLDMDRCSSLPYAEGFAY
# Procedure, shortened: as §1
# HSF1 = HSF1 (Homo sapiens, UniProt Q00613 1-529); conditions: protein: recombinant; tags: N-terminal GST; chain copies: 3; dsDNA, one strand shown
# Sequence of HSF1 (Q00613 whole entry): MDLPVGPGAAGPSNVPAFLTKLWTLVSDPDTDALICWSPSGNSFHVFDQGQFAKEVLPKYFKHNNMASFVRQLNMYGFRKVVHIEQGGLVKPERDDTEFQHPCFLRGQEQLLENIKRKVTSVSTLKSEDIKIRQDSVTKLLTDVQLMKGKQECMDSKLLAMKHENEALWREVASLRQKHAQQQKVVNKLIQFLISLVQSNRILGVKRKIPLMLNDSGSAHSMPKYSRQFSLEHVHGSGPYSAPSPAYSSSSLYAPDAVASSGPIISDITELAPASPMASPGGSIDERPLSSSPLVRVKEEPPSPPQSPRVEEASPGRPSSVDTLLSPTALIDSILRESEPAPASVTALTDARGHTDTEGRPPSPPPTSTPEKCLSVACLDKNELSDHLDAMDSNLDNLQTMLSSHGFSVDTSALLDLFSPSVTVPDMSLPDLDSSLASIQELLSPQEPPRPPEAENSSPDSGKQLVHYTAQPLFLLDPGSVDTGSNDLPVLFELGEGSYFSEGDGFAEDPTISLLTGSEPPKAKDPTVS
# Procedure, shortened: as §1
# SPIC = biological target: T8, SPIC (Homo sapiens, UniProt Q8N5J4 1-248); conditions: protein: recombinant; tags: N-terminal GST; dsDNA, one strand shown
# T8 sequence: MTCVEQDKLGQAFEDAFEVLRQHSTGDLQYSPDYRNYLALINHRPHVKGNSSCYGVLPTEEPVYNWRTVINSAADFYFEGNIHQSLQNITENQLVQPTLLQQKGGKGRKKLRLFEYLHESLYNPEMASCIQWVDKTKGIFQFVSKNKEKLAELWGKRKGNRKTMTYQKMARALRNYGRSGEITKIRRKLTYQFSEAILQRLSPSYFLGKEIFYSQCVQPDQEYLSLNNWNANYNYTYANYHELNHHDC
# Procedure, shortened: as §1
# ELF4 = ELF4 (Homo sapiens, UniProt Q99607 1-663); conditions: protein: recombinant; tags: N-terminal GST; dsDNA, one strand shown
# Sequence of ELF4 (Q99607 whole entry): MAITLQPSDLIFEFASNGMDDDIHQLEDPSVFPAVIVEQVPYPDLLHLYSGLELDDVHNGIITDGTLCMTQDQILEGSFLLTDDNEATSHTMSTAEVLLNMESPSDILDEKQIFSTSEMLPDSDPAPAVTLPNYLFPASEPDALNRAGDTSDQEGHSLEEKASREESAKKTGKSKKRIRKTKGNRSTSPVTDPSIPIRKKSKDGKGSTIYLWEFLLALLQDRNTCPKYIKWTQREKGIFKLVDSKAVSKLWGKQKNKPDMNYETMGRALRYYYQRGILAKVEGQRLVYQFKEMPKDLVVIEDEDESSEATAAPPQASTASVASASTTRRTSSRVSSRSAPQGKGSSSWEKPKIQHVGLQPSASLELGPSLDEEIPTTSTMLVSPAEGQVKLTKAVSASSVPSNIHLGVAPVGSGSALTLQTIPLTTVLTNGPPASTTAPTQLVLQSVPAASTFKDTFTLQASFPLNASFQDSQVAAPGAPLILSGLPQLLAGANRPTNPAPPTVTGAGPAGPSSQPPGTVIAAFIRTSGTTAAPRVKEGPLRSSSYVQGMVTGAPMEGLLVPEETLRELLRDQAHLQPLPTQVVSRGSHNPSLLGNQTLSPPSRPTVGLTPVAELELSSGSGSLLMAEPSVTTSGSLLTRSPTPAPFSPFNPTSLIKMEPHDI
# Procedure, shortened: as §1
# ELK4 = biological target: T9, ELK4 (Homo sapiens, UniProt P28324-2 1-405); conditions: protein: recombinant; tags: N-terminal GST; dsDNA, one strand shown
# T9 sequence: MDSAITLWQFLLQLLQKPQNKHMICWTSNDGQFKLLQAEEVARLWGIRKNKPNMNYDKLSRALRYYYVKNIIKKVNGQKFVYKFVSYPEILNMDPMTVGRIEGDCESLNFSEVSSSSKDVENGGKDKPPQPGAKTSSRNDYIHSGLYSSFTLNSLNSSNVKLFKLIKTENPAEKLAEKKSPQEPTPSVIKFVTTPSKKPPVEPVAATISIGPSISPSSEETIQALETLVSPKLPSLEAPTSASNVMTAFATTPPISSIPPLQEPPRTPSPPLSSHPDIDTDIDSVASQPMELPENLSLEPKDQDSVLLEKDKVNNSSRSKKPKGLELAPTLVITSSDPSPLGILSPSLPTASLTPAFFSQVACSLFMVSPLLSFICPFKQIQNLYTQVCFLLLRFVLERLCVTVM
# Procedure, shortened: as §1
# ETV2 = biological target: T10, ETV2 (Homo sapiens, UniProt O00321 1-342); conditions: protein: recombinant; tags: N-terminal GST; dsDNA, one strand shown
# T10 sequence: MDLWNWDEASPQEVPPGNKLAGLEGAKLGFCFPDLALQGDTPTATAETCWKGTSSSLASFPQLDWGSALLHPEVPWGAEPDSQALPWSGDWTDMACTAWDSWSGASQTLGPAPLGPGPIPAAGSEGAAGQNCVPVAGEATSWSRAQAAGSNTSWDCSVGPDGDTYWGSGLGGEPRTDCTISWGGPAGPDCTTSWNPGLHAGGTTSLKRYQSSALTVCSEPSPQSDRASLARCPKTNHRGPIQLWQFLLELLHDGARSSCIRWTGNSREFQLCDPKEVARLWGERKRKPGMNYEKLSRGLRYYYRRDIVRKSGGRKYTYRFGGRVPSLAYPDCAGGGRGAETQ
# Procedure, shortened: as §1
# ELF3 = biological target: T11, ELF3 (Homo sapiens, UniProt P78545 1-371); conditions: protein: recombinant; tags: N-terminal GST; dsDNA, one strand shown
# T11 sequence: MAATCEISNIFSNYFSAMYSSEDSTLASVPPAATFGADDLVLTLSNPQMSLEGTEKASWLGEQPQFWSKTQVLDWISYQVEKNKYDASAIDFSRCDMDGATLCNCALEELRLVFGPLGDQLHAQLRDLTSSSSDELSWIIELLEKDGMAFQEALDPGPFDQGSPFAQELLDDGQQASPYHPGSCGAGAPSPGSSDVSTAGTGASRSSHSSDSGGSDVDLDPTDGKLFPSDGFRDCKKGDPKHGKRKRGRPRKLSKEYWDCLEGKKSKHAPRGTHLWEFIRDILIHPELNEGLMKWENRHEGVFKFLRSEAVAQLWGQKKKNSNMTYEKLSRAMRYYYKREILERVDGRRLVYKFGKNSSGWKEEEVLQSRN
# Procedure, shortened: as §1
# CRX = CRX (Homo sapiens, UniProt O43186 1-299); conditions: protein: recombinant; tags: N-terminal GST; dsDNA, one strand shown
# Sequence of CRX (O43186 whole entry): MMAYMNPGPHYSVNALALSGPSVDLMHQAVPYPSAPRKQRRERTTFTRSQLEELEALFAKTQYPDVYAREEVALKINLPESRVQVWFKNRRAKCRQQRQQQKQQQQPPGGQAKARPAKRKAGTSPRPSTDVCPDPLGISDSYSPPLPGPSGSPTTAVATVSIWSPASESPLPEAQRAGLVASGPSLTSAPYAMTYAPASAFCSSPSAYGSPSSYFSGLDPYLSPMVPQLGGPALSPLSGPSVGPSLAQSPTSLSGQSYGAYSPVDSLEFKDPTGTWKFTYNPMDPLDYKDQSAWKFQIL
# Procedure, shortened: as §1
# ETV1 = ETV1 (Homo sapiens, UniProt P50549 1-477); conditions: protein: recombinant; tags: N-terminal GST; dsDNA, one strand shown
# Sequence of ETV1 (P50549 whole entry): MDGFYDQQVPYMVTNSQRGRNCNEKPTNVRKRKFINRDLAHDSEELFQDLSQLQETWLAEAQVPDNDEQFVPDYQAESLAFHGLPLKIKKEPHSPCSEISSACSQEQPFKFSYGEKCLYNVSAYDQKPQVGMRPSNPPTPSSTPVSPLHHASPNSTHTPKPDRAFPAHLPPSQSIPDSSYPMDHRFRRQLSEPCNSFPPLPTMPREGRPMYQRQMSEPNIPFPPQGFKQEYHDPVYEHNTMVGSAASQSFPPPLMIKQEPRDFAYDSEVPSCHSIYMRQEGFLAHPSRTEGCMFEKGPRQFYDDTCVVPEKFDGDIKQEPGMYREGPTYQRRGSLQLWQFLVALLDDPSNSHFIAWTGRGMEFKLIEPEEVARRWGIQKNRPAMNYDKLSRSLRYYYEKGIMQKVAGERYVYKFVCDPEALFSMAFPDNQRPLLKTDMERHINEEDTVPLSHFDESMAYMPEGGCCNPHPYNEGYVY
# Procedure, shortened: as §1
sequence,measurement,setting,value
ATTCAA,binding signal,FLI1,"1.26 fold enrichment (6-mer frequency, TF over GST control)"
same,binding signal,ELK1,"1.34 fold enrichment (6-mer frequency, TF over GST control)"
same,binding signal,GABPA,"1.4 fold enrichment (6-mer frequency, TF over GST control)"
same,binding signal,ERG,"1.36 fold enrichment (6-mer frequency, TF over GST control)"
same,binding signal,ELF1,"1.39 fold enrichment (6-mer frequency, TF over GST control)"
same,binding signal,EHF,"1.41 fold enrichment (6-mer frequency, TF over GST control)"
same,binding signal,SPI1,"1.31 fold enrichment (6-mer frequency, TF over GST control)"
same,binding signal,SPIB,"1.34 fold enrichment (6-mer frequency, TF over GST control)"
same,binding signal,ELK3,"1.39 fold enrichment (6-mer frequency, TF over GST control)"
same,binding signal,FEV,"1.27 fold enrichment (6-mer frequency, TF over GST control)"
same,binding signal,ETV5,"1.32 fold enrichment (6-mer frequency, TF over GST control)"
same,binding signal,HSF1,"1.32 fold enrichment (6-mer frequency, TF over GST control)"
same,binding signal,SPIC,"1.32 fold enrichment (6-mer frequency, TF over GST control)"
same,binding signal,ELF4,"1.34 fold enrichment (6-mer frequency, TF over GST control)"
same,binding signal,ELK4,"1.39 fold enrichment (6-mer frequency, TF over GST control)"
same,binding signal,ETV2,"1.38 fold enrichment (6-mer frequency, TF over GST control)"
same,binding signal,ELF3,"1.38 fold enrichment (6-mer frequency, TF over GST control)"
same,binding signal,CRX,"1.36 fold enrichment (6-mer frequency, TF over GST control)"
same,binding signal,ETV1,"1.32 fold enrichment (6-mer frequency, TF over GST control)"
